High-throughput results as filed in PubChem.
Most compounds without a hit are left out; they make up all but 10% or so of the library.
Gal4-VP16 FLuc: VP16 counterscreen qHTS for inhibitors of ROR gamma transcriptional activity. Drosophila S2 Gal4-VP16 UAS-luciferase, luminescence, 20 h. Potency, µM (series often up to 53.6 µM), actives largely listed as inhibitors. 310,000 tested, 3.5% active;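 further: Gal4-VP16 expression switched on by copper sulfate through the metallothionein promoter; nearly all actives have a fitted effect of over 50% in size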
SW480 rerep: A quantitative high throughput screen for small molecules that induce DNA re-replication in SW480 colon adenocarcinoma cells; SW480 DNA re-replication, Hoechst DNA content imaging, 48 h; AID 624297, 2012; 340,000 tested, 1.8% active; Potency, µM (highest dose often 46.1 µM), usual class: activators; further: nearly all actives have a fitted effect of over 55% in size
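Compounds, transferred as 23 nL by pin tool, were incubated with cells for 48 hr; DNA content per nucleus was then quantified by Hoechst staining and fluorescence plate imaging.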
RORg inh: qHTS for inhibitors of ROR gamma transcriptional activity; Nuclear receptor ROR-gamma (Mus musculus), P51450; Drosophila S2 Gal4-RORgamma UAS-luciferase reporter, 20 h; Potency, µM (series often up to 53.6 µM), usual class: inhibitors; 310,000 tested, 5.4% active; further: nearly all actives have a fitted effect of over 60% in size
Target sequence (P51450 whole entry, looked up, the tested form may be a part): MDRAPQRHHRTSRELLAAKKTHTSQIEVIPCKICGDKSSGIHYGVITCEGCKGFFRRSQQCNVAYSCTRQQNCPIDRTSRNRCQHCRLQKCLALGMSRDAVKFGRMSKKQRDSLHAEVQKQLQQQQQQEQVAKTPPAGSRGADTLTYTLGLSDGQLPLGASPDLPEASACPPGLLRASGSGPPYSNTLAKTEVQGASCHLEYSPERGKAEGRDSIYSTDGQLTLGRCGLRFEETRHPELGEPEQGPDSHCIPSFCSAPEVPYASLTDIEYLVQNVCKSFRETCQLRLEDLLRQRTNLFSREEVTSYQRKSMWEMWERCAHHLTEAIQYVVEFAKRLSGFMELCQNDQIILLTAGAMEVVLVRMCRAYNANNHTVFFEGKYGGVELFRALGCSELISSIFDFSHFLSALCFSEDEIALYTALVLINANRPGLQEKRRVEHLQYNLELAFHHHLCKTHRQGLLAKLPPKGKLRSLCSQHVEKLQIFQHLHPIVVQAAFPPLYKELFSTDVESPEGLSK
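Read-out: Photinus luciferase luminescence; inhibitors lower reporter signal. Insect Schneider cells with Gal4-ROR gamma fusion under metallothionein promoter, UAS reporter; 700 uM final copper sulfate induction, 20 hr, ambient temperature.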
MCF10A rerep: A quantitative high throughput screen for small molecules that induce DNA re-replication in MCF 10a normal breast cells | MCF 10A DNA re-replication, Hoechst nuclear intensity, 48 h | Potency, µM (top dose mostly 46.1 µM), actives largely listed as activators | 350,000 tested, 2.9% active; further: nearly all actives have a fitted effect of over 50% in size
ELG1 DNA repair: qHTS screen for small molecules that inhibit ELG1-dependent DNA repair in human embryonic kidney (HEK293T) cells expressing luciferase-tagged ELG1. HEK293T ELG1-luciferase reporter, luminescence, 16 h; DNA damage induced by 5-fluorouridine. Potency, µM (series often up to 46.1 µM), hits mostly inhibitors. 330,000 tested, 2.3% active. AID 504467, 2011; further: nearly all actives have a fitted effect of over 55% in size
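In this reporter screen, reduction of luminescence relative to DMSO vehicle indicated activity. Compounds and 5-fluorouridine were added together to 2,000 cells per well, incubated for 16 hr at 37 °C, then developed with ONE-Glo.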
Large screens that a line does not name were inactive. The call rests on the fitted dose curve; in most records, active means well fitted curve in the direction sought with a large enough effect; inconclusive means small, poorly fitted or top-dose-only effect, or another doubt; inactive means no such curve, though single readings can be large; an effect the other way counts as inactive or inconclusive.

CC(=O)NC(=S)Nc1ccc(NC(=O)c2cccs2)cc1	none (no result: SW480 rerep)
N#Cc1ccc(CN2CC3(CCN(C(=O)c4ccco4)CC3)C2)cc1	none (no result: SW480 rerep, MCF10A rerep, ELG1 DNA repair)
CCCC(=O)Nc1c2c(nn1-c1cccc(Cl)c1)CS(=O)(=O)C2	SW480 rerep inconclusive
Cc1occc1-c1nnc(SCC(=O)Nc2nc3ccccc3s2)o1	RORg inh inconclusive, MCF10A rerep inconclusive, ELG1 DNA repair inconclusive
O=C(N/N=C/c1cccn1-c1ccc(O)cc1)c1cccc2ccccc12	Gal4-VP16 FLuc 16µM, SW480 rerep inconclusive, RORg inh 18µM, MCF10A rerep inconclusive, ELG1 DNA repair inconclusive
COc1ccc(Cn2c3nc4ccccc4nc3c3c(=O)n(Cc4ccco4)cnc32)cc1	Gal4-VP16 FLuc inconclusive, RORg inh 10µM, ELG1 DNA repair inconclusive (no result: SW480 rerep, MCF10A rerep)
CCOC(=O)c1c(NC(=O)C2=C(C)NC(=S)NC2c2ccc(C)cc2)sc(C)c1C (stereo unspecified)	Gal4-VP16 FLuc 3.5µM, RORg inh 2.8µM, MCF10A rerep inconclusive, ELG1 DNA repair inconclusive
COCCn1c(SCc2nc3scc(-c4ccc(Cl)cc4)c3c(=O)[nH]2)nnc1-c1cccc(C)c1	SW480 rerep inconclusive, RORg inh inconclusive, MCF10A rerep inconclusive, ELG1 DNA repair 23µM
CN1CCN(Cc2nc3ccccc3c(=O)n2Cc2nc(-c3ccccc3F)cs2)CC1	ELG1 DNA repair 16µM
CS(=O)(=O)c1ncc(Cl)c(C(=O)Nc2ccc(OC(F)F)cc2)n1	Gal4-VP16 FLuc 1.3µM, SW480 rerep 1.8µM, RORg inh 3.5µM, MCF10A rerep 5.2µM
Nc1c(C(=O)NCC2CCCO2)c2nc3ccccc3nc2n1/N=C/c1ccncc1 (stereo unspecified)	none (no result: Gal4-VP16 FLuc, RORg inh, ELG1 DNA repair)
COc1ccc(Cc2n[nH]c(=S)n2Cc2ccccc2)cc1Cl	none
c1ccc(-c2nc(NCc3cccnc3)c3ccccc3n2)cc1	ELG1 DNA repair inconclusive
CCNC(=S)N/N=C/c1cccs1	Gal4-VP16 FLuc 1.4µM, RORg inh 0.79µM
COc1ccc2nc3cccc(OC)c3nc2c1	Gal4-VP16 FLuc inconclusive, SW480 rerep inconclusive, RORg inh inconclusive, MCF10A rerep 1.3µM, ELG1 DNA repair inconclusive
Cc1nn(-c2ccccc2)c(N2CCCC2)c1/C=N/NC(=O)c1cc(-c2ccccn2)nc2ccccc12	Gal4-VP16 FLuc inconclusive, RORg inh inconclusive, ELG1 DNA repair 8.2µM
c1ccc(-c2nnc3sc(CN4CCc5ccccc54)cn23)cc1	RORg inh inconclusive
Cc1ccc(C)c(S(=O)(=O)N2CCN(C(=O)c3n[nH]c(=O)c4ccccc34)CC2)c1	ELG1 DNA repair inconclusive (no result: Gal4-VP16 FLuc, RORg inh)
COc1ccc(C(=O)N/N=C/C(=O)c2ccccc2)cc1	ELG1 DNA repair inconclusive (no result: Gal4-VP16 FLuc, RORg inh)
CCOc1cc(/C=N/NC(=O)c2ccc(-c3csc(Nc4ccc(C)cc4)n3)cc2)ccc1OCC(=O)O	ELG1 DNA repair inconclusive
O=C(NC(=S)Nc1cccnc1)c1cc2ccccc2o1	SW480 rerep inconclusive, RORg inh inconclusive, ELG1 DNA repair inconclusive
Nc1nnn(-c2ccccc2)c1-c1ccccc1	SW480 rerep 15µM (no result: Gal4-VP16 FLuc, RORg inh, ELG1 DNA repair)
C/C(=N\NC(=O)CC(C)C)c1ccc(N2CCCCC2)cc1	ELG1 DNA repair inconclusive
COc1ccc2c(/C=N/Nc3ccc(C(=O)O)cc3)c[nH]c2c1	Gal4-VP16 FLuc 5µM, RORg inh inconclusive, ELG1 DNA repair inconclusive
N#CCSc1ncnc2ccccc12	SW480 rerep inconclusive, MCF10A rerep inconclusive, ELG1 DNA repair 23.1µM
CC(C)=CCN1CCN(CCC2=C(C)CCCC2(C)C)CC1CCO (stereo unspecified)	MCF10A rerep inconclusive
COc1ccc(Cl)cc1NC(=O)C1CCN(C(=O)C2CC(=O)N(c3ccc(C)cc3)C2)CC1 (stereo unspecified)	none
COc1ccc(N2C(=O)/C(=C\c3ccco3)N=C2SCC(=O)N(C(C)C)C(C)C)cc1Cl	Gal4-VP16 FLuc 10µM, RORg inh inconclusive, ELG1 DNA repair 13µM
Cc1cccc(NC(=S)N/N=C/C(C)c2ccccc2)c1C (stereo unspecified)	Gal4-VP16 FLuc 7.9µM, RORg inh 1.3µM
FC(F)(F)COc1nc(OCC(F)(F)F)nc(N2CCN(c3ccccc3)CC2)n1	Gal4-VP16 FLuc inconclusive, MCF10A rerep inconclusive, ELG1 DNA repair 23.1µM
Cc1noc(C)c1COc1cccc(C(=O)OC(C)C(=O)Nc2ccc3c(c2)OCO3)c1 (stereo unspecified)	SW480 rerep inconclusive, MCF10A rerep 15µM, ELG1 DNA repair inconclusive
CCCN1CCN(CCCNC(=O)CN2C(=O)c3cccnc3Oc3ccc(Cl)cc32)CC1	ELG1 DNA repair inconclusive
CC(=O)N1c2ccc(S(=O)(=O)N(C)CC(=O)NCc3ccc(C)cc3)cc2CC1C (stereo unspecified)	SW480 rerep inconclusive, ELG1 DNA repair inconclusive
Cc1nc2ccc(S(=O)(=O)NCC(=O)N3CCN(c4ccccc4)CC3)cc2s1	ELG1 DNA repair 23µM
FC(F)Oc1ccc(-c2csc(NNC3=NCCCCC3)n2)cc1	RORg inh inconclusive, MCF10A rerep inconclusive
CCCn1c2c(c(=N)c3c1CCC3)CCC2	ELG1 DNA repair 18µM
CC(C)NC(=O)c1sc2nc(-c3cccs3)cc(-c3cccs3)c2c1N	SW480 rerep inconclusive, MCF10A rerep 3.66µM
Cc1ccccc1/C=C1\CCCc2ccccc2C1=O	MCF10A rerep inconclusive, ELG1 DNA repair inconclusive
Cn1c(Cl)cnc1C1CC(=O)c2cc(Cl)ccc2O1 (stereo unspecified)	SW480 rerep 10µM, RORg inh inconclusive, MCF10A rerep inconclusive
O=C(CSc1ncc(-c2ccccc2)[nH]1)Nc1ccccc1	MCF10A rerep inconclusive
CC(=O)c1ccc(N(C(=O)CNC(=O)c2ccco2)C(C(=O)NC2CCCC2)c2ccncc2)cc1 (stereo unspecified)	none
COc1cccc(N2CCN(C(=O)c3ccc(CS(=O)Cc4ccc(Cl)cc4)o3)CC2)c1 (stereo unspecified)	ELG1 DNA repair 21µM
Cc1ccc(C(C)NC(=S)NCc2ccc(F)cc2)c(C)c1 (stereo unspecified)	Gal4-VP16 FLuc 4.47µM, RORg inh 2.51µM
Cc1ccc(C)c(S(=O)(=O)N2CCN(C(=O)c3ccc(OCc4c(C)noc4C)cc3)CC2)c1	ELG1 DNA repair 16µM (no result: Gal4-VP16 FLuc, RORg inh)
Cc1ccc(O)c(N=Nc2ccc(S(=O)(=O)N3CCCC3)cc2)c1	RORg inh inconclusive, ELG1 DNA repair inconclusive
COC(=O)[C@H](CCSC)NC(=O)Nc1cccc(Br)c1	none
CCCCc1ccc(NC(=O)COc2ccc(C(=O)Nc3ccccc3OC)cc2)cc1	ELG1 DNA repair inconclusive (no result: SW480 rerep, MCF10A rerep)
CCN(CC)S(=O)(=O)c1ccc(C(=O)Nc2nnc(COC)o2)cc1	Gal4-VP16 FLuc 16µM, RORg inh 3.5µM
CCc1nc2ccccc2n(CCOCCn2c(=O)c(CC)nc3ccccc32)c1=O	ELG1 DNA repair 23µM
O=C(COc1ccccc1)Nc1cccc(-c2nc3cc4ccccc4cc3[nH]2)c1	Gal4-VP16 FLuc 2µM, SW480 rerep inconclusive, RORg inh 1µM, MCF10A rerep 15µM, ELG1 DNA repair inconclusive
COc1ccc(-c2c[n+](CC(=O)c3cccs3)c3n2CCC3)cc1	ELG1 DNA repair 23µM
